Most compounds without a hit are left out; they make up all but 2.5% or so of the library.
RAD52 anneal inh: RAD52 (human) annealing inhibition; P43351; recombinant RAD52 DNA annealing, FRET fluorescence; inhibition, % at 18.7 µM; hit rate 0.46% among 360,000;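 active means every replicate showing at least 50% inhibition; inconclusive means mean inhibition at least 50% but not in every replicate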
NSD2 HMT inh: blocks human histone methyltransferase NSD2. O96028. NSD2 peptide methylation, AlphaScreen, 120 min. inhibition, % at 12.5 µM. hit rate 0.54% among 310,000; in the data active means inhibition above about 50%
rRNA inh HTS: selective bacterial rRNA inhibition in E. coli; E. coli WT GFP vs humanized-ribosome RFP mutants, fluorescence, 24 h; active compounds read low; DMSO median 0, no signal -100; GFP signal change (wild-type ribosome), % (no concentration beside the values); hit rate 1.6% among 350,000; AID 720706;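 active means significant combined selectivity score with lowered wild-type GFP, culture density cut under 30%, mutant RFP and density less affected; inactive means any of these conditions unmet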
AF4-AF9 inh: MLL-AF4/AF9 protein interaction inhibition; hit rate 0.47% among 350,000; AlphaScreen, biotin-AF4 peptide binding to FLAG-AF9; P42568; inhibition, % at 10 µM;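 active means every replicate reaching a set inhibition limit, whatever the replicate mean, cut at about 25% in these data; inconclusive means mean inhibition reaches that limit but some replicates miss it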;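 further: 0% = plate neutral control median and 100% = total signal loss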
Target sequence (P42568 whole entry, looked up): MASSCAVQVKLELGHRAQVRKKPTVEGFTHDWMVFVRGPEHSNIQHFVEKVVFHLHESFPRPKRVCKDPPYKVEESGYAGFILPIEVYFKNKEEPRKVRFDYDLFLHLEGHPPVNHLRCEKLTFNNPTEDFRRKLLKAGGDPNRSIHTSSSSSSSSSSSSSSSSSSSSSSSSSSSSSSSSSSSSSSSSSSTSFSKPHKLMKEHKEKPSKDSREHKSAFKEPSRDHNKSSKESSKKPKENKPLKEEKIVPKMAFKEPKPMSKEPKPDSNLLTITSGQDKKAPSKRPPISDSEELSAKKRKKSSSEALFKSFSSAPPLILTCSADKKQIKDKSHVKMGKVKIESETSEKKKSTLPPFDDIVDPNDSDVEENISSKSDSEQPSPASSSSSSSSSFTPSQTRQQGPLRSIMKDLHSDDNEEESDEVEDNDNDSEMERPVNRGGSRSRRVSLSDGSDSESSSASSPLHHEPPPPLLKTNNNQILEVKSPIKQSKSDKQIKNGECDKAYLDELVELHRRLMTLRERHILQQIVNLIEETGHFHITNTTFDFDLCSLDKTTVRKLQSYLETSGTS
Casp6 inh: caspase-6 (human) enzyme inhibition; inhibition, % at 12.5 µM; purified caspase-6, Z-VEID-R110 cleavage fluorescence; P55212; hit rate 0.53% among 350,000; AID 686996;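 active means mean inhibition across replicates at least about 35%, with every replicate also reaching that limit, limit read from the data; inconclusive means only one of the two criteria met; inactive means neither criterion met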;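 further: 0% = median of neutral control wells and 100% = no fluorescence left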
HepG2 tox: cytotoxic compounds in HepG2 cells; shares compounds with rRNA inh HTS; HepG2 viability, ATP luminescence, 72 h; activity change, negative = cytotoxicity, unspecified at 26 µM; 30 tested, under 10 active;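 active means compounds whose fitted half-maximal signal-loss concentration is at most twice their highest valid dose; inconclusive means flat curve with 30 to 70% signal loss, or poor fit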
AID977621: wild-type E. coli growth inhibition versus H69 humanized strain – H69 mutant RFP, wild-type GFP, cherry-pick, dose response | 1,900 tested, under 10 active | activity change, negative = inhibition at 50 µM | shares compounds with rRNA inh HTS | fluorescence, 24 h;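 active means Wild-type ribosome reporter drop at least double the humanized mutant ribosome reporter drop, growth loss under a set limit; inconclusive means no clear call, values can overlap the other calls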;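 further: wild-type GFP and H69 mutant RFP strains grown together 50/50 in each well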
AID977628: E. coli growth inhibition, wild-type GFP versus h24 humanized RFP strain, dose response, h24 mutant RFP vs wild-type GFP, cherry-pick; shares compounds with rRNA inh HTS; E. coli WT GFP strain growth, fluorescence, 24 h; activity change, negative = inhibition at 50 µM; 1,900 tested, under 10 active; AID 977628;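 active means compound lowering the normal-ribosome reporter at least twice as much as the humanized-ribosome reporter, growth loss under a set limit; inconclusive means no clear call, values can overlap the other calls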;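 further: wild-type GFP and h24 humanized RFP strains co-cultured 1 to 1 per well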
* hit, by the source's call; ? = inconclusive; . = not tested or not shown; ! = not confirmed by another sample.

SMILES	RAD52 anneal inh	NSD2 HMT inh	rRNA inh HTS	AF4-AF9 inh	Casp6 inh	AID977621	AID977628	others
Cc1ccc(Cn2cnc3ccccc32)cc1	9.7	-1.8	-25.1*	-18.0	-2.7	-12.8	-0.7
COC(=O)C[C@@H]1CC[C@@H]2[C@@H](COc3ccc(NC(=O)Nc4cccc(C#N)c4)cc3C(=O)N2C)O1	-2.4	.	-6.3	0.0	0.6	.	.
Nc1ccccc1Sc1c[nH]c2ccccc12	-8.8	1.4	-25.6*	2.8	-1.6	-0.733	-11.4
O=S(=O)(c1ccccc1)N1[C@@H]2CNC[C@H]1C2c1ccc(-c2cccnc2)cc1 (some centres undefined)	-9.0	.	1.1	-3.3	1.5	.	.
COC(=O)c1cc2c(c3c4cc(F)ccc4n(S(=O)(=O)c4cccc(C)c4)c13)C(=O)N(Cc1ccco1)C2	-30.5	0.0	-16.9*	-2.4	1.6	-19	-9.79
CC(C)(C)S(=O)(=O)Cc1nc(-c2ccc(Cl)c(Cl)c2)cs1	-11.4	-0.9	-15.2*	3.7	0.5	-1.04	-2.62
COc1ccc(C#Cc2ccc([C@@H]3[C@@H](CO)N4CCCCN(C(=O)Nc5ccc(F)cc5)C[C@H]34)cc2)cc1	-20.6	.	-47.6*	0.8	0.1	.	?
C[C@H](CO)N1C[C@H](C)[C@H](CN(C)S(=O)(=O)c2ccccc2)Oc2ccc(NS(=O)(=O)c3ccc(F)cc3)cc2CC1=O	3.1	.	-1.5	-2.0	-1.8	.	.
CC(C)CNC(=O)c1cccc(NC(=O)C(C)Oc2ccccc2)c1 (centres undefined)	-22.0	-4.0	-24.2*	-3.2	0.6	-15.6	-11.9
CC(=O)Nc1ccc(NS(=O)(=O)c2ccc(Cl)s2)cc1	-3.3	-0.4	-20.1*	-0.1	-22.7	.	?
O=C(O)c1cc([N+](=O)[O-])ccc1NCc1ccccc1	-10.2	-0.1	-25.1*	-1.8	2.0	.	.	HepG2 tox=12.5
O=C(NCCO)Nc1ccc2nsnc2c1	-14.3	1.0	15.2	-0.4	0.1	.	.
C[C@@H]1CN([C@H](C)CO)S(=O)(=O)c2ccc(-c3ccccc3)cc2O[C@H]1CN(C)Cc1ccccn1	14.0	.	-42.8	9.5	-1.2	.	.
Cc1ccc2nc(N(CCN(C)C)C(=O)C3CCN(S(=O)(=O)c4cccs4)CC3)sc2c1	-6.3	3.4	-10.8*	10.8	1.5	?	.
CC(C)NC(=O)Nc1ccc2c(c1)C(=O)N([C@@H](C)CO)C[C@H](C)[C@@H](CN(C)Cc1ccccc1)OCCCC[C@H](C)O2	13.1	.	1.1	-4.8	0.4	.	.
COC(=O)c1ccc(CSc2nc3ccccc3s2)o1	-19.0	-2.6	-32.7*	2.7	-0.2	11.1	-2.88
CN(C)CC(=O)Nc1ccc2c(c1)[C@H]1C[C@H](CC(=O)NCc3ccc(Cl)cc3)O[C@@H](CO)[C@H]1O2	14.6	.	2.2	1.1	-1.7	.	.
O=C(NCc1ccc(Cl)cc1)c1csc(-c2cccnc2)n1	-11.0	-1.9	-36.7*	.	9.7	?	.
COc1ccc(OC)c(S(=O)(=O)Nc2cccc3ccc(O)cc23)c1	-7.2	-0.8	-32.0*	4.8	4.8	-8.61	-13.9
Cn1cc(CN2CCCC(C(=O)Nc3cccc(-c4cc5ccccc5[nH]4)c3)C2)cn1 (centres undefined)	27.4	10.6	-32.6*	12.5	0.2	1.39	-8.08
Cc1cc(NC(=O)CSc2sc3c(O)cc(=O)[nH]c3c2C#N)ccc1Br	-37.7	.	5.8	-1.9	8.9	.	.
O=C(CCCOc1ccccc1)NCCc1nc2ccccc2[nH]1	-12.3	-1.7	-19.1*	-0.8	0.2	.	6.37
C[C@@H]1CN([C@@H](C)CO)C(=O)Cc2cc(NC(=O)Nc3ccc4c(c3)OCO4)ccc2O[C@@H]1CN(C)Cc1ccc(C(=O)Nc2ccccc2N)cc1	-9.2	.	-8.3	-2.3	1.3	.	.
COc1cc(OC)c(-c2nc3c[n+](CC(=O)c4ccccc4)ccc3n2C)cc1OC	.	1.6	.	.	.	.	.
O=C(NC1Cc2ccccc2C1)[C@H]1[C@H](CO)[C@H]2Cn3c(cccc3=O)[C@H]2N1C(=O)c1ccccn1	-12.9	.	4.4	-1.5	-0.8	.	.
SMILES	RAD52 anneal inh	NSD2 HMT inh	rRNA inh HTS	AF4-AF9 inh	Casp6 inh	AID977621	AID977628	others
O=C(Nc1cccc(S(=O)(=O)c2cccc(NC(=O)C3CC3)c2)c1)C1CC1	-11.3	-0.8	-23.2*	-24.4	0.1	?	-9.13
CC1CN(CC(=O)Nc2nc3ccccc3s2)CC(C)O1 (centres undefined)	-21.7	-0.8	-14.7*	-3.4	-0.6	5.06	?
Cc1cc(C)c(C#N)c(SCc2ccccc2)n1	.	-1.2	.	.	.	.	.
O=S(=O)(c1ccc(F)cc1)N1C[C@@H]2N[C@H](C1)C2c1ccc(/C=C/c2ccccc2)cc1 (some centres undefined)	.	.	-27.7*!	.	.	-1.33	.
CC(=O)N1CCOc2ccc(S(=O)(=O)NCc3ccc(C)cc3)cc21	-17.9	1.5	0.4	1.1	-1.4	.	.
CCOc1ccc(NC(=S)NC23CC4CC(CC(C4)C2)C3)cc1	-28.9	0.2	11.1	-5.8	0.0	.	.
Cc1cc(C)c2c(N)c(S(=O)(=O)c3ccccc3)sc2n1	.	-3.5	.	.	.	.	.
O=C(NCc1ccco1)c1ccc(COc2cccc3ccccc23)cc1	-17.9	-0.3	-23.8*	-73.1	3.0	-15.9	.
Cc1cccc(N2Cc3ccc(Br)cc3C2)c1	-22.7	-0.1	-20.9*	2.7	-0.7	-10	-3.84
COc1cc(C(=O)Nc2cc(C)nn2-c2ccccc2)cc(OC)c1OC	-4.9	3.7	-4.9	-0.4	1.0	.	.
Cc1csc2c(N3CCC(C(=O)O)CC3)ncnc12	-7.0	-3.2	-32.0*	.	-4.9	.	?
CCc1ccc(OCC(=O)NCc2ccco2)c(Br)c1	-18.1	3.9	-21.2*	-6.2	3.1	-3.9	.
CCCC#Cc1cnc2c(c1)C(=O)N([C@H](C)CO)C[C@@H](C)[C@@H](CN(C)C(=O)Cc1cccnc1)O2	-8.2	.	-0.1	-3.9	0.4	.	.
C[C@@H]1CN([C@H](C)CO)C(=O)c2cccc(NC(=O)Nc3cccc4ccccc34)c2O[C@H]1CN(C)C(=O)Nc1ccc(F)cc1	-10.8	.	-4.7	10.9	0.0	.	.
O=S(=O)(Nc1ccccc1N1CCCCC1)c1cccs1	-12.2	9.9	-33.1*	-10.6	-3.2	-4.46	-8.44
CCOc1ccc2[nH]c3c(NCCN(C)C)ncnc3c2c1	64.7*	6.0	-13.4*	8.7	-7.1	-2.39	?
CC(NC(=O)c1ccncc1)c1ccc(Cl)cc1Cl (centres undefined)	-27.1	-3.2	-33.2*	0.5	-2.6	-2.21	-7.25

Screening data: PubChem BioAssay, Broad Institute
